The record followed here is PubChem BioAssay AID485346 (Sanford-Burnham Center for Chemical Genomics, 2010).

Among all 330,000 compounds or so, about 10,000 (3%) were called active. For the sample, actives were picked, then their nearest neighbours and some compounds at random. Unmarked numbers belong to inactive results.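 How the source made its calls: active means inhibition of at least 50% at 8 µM in the primary screen; inactive means the rest.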

For the assay, the target named is Protein Mdm4 (Homo sapiens) + E3 ubiquitin-protein ligase Mdm2 (Homo sapiens) (UniProt O15151+Q00987). Put plainly: disruptors of Mdm2/MdmX RING complex – cell-based, luminescence, split luciferase, SaOS-2, uHTS, primary screen (AID 485346). The note with it: SaOS-2 split-luciferase Mdm2/MdmX complementation, at 8 µM, stronger effect = higher value.
Chain of Protein Mdm4 (Homo sapiens) + E3 ubiquitin-protein ligase Mdm2 (Homo sapiens) (O15151 whole entry, looked up): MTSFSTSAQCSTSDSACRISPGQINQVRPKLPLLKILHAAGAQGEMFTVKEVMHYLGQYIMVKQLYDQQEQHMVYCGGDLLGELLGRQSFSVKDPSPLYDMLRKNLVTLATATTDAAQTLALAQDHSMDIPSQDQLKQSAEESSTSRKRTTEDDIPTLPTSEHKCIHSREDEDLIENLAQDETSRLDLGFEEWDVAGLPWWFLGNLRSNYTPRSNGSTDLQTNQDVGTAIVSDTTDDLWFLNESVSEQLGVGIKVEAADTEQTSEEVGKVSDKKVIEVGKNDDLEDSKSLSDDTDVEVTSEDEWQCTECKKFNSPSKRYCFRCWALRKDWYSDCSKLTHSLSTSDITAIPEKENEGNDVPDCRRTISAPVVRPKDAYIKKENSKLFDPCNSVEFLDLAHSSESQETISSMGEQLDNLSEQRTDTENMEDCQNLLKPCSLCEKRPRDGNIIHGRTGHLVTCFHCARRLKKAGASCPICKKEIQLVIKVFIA
Chain of Protein Mdm4 (Homo sapiens) + E3 ubiquitin-protein ligase Mdm2 (Homo sapiens) (Q00987 whole entry, looked up): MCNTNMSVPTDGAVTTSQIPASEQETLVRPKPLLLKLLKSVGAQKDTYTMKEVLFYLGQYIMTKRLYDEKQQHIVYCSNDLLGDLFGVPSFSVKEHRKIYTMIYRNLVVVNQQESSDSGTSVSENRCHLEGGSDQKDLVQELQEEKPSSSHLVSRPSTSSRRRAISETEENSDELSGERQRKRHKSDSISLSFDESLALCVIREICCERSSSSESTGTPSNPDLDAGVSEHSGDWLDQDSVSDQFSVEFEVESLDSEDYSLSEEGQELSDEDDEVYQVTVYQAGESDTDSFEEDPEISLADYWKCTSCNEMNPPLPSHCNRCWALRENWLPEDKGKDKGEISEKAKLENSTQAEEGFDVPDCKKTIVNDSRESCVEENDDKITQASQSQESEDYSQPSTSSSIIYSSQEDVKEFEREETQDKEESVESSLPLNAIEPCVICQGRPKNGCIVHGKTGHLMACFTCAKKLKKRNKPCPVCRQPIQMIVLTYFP
What is called inhibition is the drop in the measured response relative to a control, in per cent. On to `Cc1cc(=O)cc(C)n1-c1ccc(Cl)c(Cl)c1`, for which the inhibition was 15.1%. On to `Cc1nc2ccccc2nc(=O)c1NNc1ccc([N+](=O)[O-])cc1`, for which the inhibition is -2.46%. Then `CC(C)NC(=O)CCCn1c(=S)[nH]c2cc3c(cc2c1=O)OCO3`, with -5.62%; and `COc1ccccc1-n1nnnc1S(=O)(=O)Cc1ccc(Cl)cc1`, with 99.3% (active); and `COc1ccc(N2CCN(C(=O)CN3C(=O)COc4ccccc43)CC2)cc1`, with -8.57%. `COc1ccc(C(=O)NC(C)Cn2nc(C)cc2C)cc1OC1CCN(C(C)=O)CC1` (configuration not stated): the inhibition is 2.18%. Regarding `COc1ccc(-c2c(C)cc3oc(=O)cc(-c4ccccc4)c3c2C)cc1C=O`, the inhibition is 27.5%. As for `O=C(C1CC1)N1N=C(c2ccc(Br)cc2)CC1(O)C(F)(F)F` (configuration not stated), the inhibition is -5.88%.

Regarding `CCC(C)(C)c1ccc(Oc2ccc(NC(=O)COC(=O)C3=COCCO3)cc2)cc1`, the inhibition was 0.755%. For the compound `Cc1ccc(-c2cc(=O)[nH]c(NCc3ccccc3)n2)cc1`, the inhibition is -3.28%.

As for `Cn1c(N)c(C(=O)COC(=O)/C=C/c2cccc(C(F)(F)F)c2)c(=O)n(C)c1=O`, the inhibition was 21.9%. `CN(CCOc1ccccc1)C(=O)c1cc(-c2ccco2)nc2ccccc12`: the inhibition was 18.2%. With `CCC1=Nc2cc(C(=O)NCCN3CCCC3)ccc2Sc2ccc(C)cc21`, the inhibition is 22.7%. As to `COc1ccc(N2CCN(C(=O)CNS(=O)(=O)c3ccc(C)c(C)c3)CC2)cc1`, the inhibition was -7.3%. As for `CC(C)CCN1C(=O)c2ccc(C(=O)Nc3cccc(S(N)(=O)=O)c3)cc2C1=O`, the inhibition is 7.02%. With `O=[N+]([O-])c1cc(S(=O)(=O)Nc2cccc(Cl)c2)ccc1N=Nc1c(O)[nH]c2ccccc12`, the inhibition is 97.4% (active). With `COc1ccc(Br)c2c1C(=O)CC2`, the inhibition is 7.81%. Take `Cc1ccccc1OCCOc1ccc([N+](=O)[O-])cc1/C=N/n1cnnc1`: the inhibition is 58.7% (active). Take `Cc1nc(Cl)cc(N/N=C/c2ccccc2)n1`: the inhibition is -5.97%. As for `C=CC[C@@H](Cc1ccc(F)cc1)C(=O)OC[C@H]1CCCN1C(=O)[C@H](CC=C)CC(=O)N(CCO)Cc1ccccc1`, the inhibition was 38.8%. In the case of `Cc1ccccc1C(=O)N1CCN(c2ccc(NC(=O)c3cccs3)cc2)CC1`, the inhibition is 53.9% (active). On to `NC(=O)C1(C(N)=O)OC1c1ccc(Cl)cc1Cl` (configuration not stated), for which the inhibition was 20.9%. With `C=C1CCC(N(O)c2cc(C)on2)C(=C)CCC2C1CC2(C)C` (configuration not stated) the figure was -8.29%; with `CCCCSc1nnc2c(n1)OC=Nc1ccccc1-2`, -25.2%. Turning to `COc1ccc(C(=O)OCC(=O)c2cc(C)n(CC3CCCO3)c2C)cc1[N+](=O)[O-]` (configuration not stated), the inhibition is 2.69%.

On to `CN(CC(=O)Nc1c(Cl)cccc1Cl)C(=O)c1ccncc1`, for which the inhibition was 19.3%. With `CSCC[C@H](NC(=O)NCc1cccs1)C(=O)O` the figure was 3.11%; with `O=C(Nc1ccc2ccccc2c1)Nc1ccc2snnc2c1`, 88.1% (active). As to `O=C(Nc1cc2c3c(c1)C1CCCC1CN3CC1CCCC21)c1ccc([N+](=O)[O-])cc1` (configuration not stated), the inhibition was 14.3%. Consider `Cc1cc(C)n(CC(O)COc2ccc(C(C)(C)C)cc2)n1` (configuration not stated), for which the inhibition was 0.107%.

As for `O=C1N[C@@H](c2ccccc2)COC(=O)[C@H](Cc2ccc(F)cc2)C/C=C\C[C@@H]1CC(=O)N(CCO)Cc1ccccc1`, the inhibition is 9.71%. Then `Cc1ccc(NC(=O)Nc2ccccc2)c(Br)c1`, with -41.3%; and `CCOC(=O)N1CCN(CCC(=O)Nc2cc(OC)ccc2OC)CC1`, with -21.2%; and `O=C(CNS(=O)(=O)c1cccc(C(F)(F)F)c1)Nc1ccccc1F`, with -4.5%.

Turning to `CCOc1ccccc1OCCCNCc1ccccc1`, the inhibition is -6.93%. With `C/C(=N\N(C)C)c1ccc(OCCOc2ccc([N+](=O)[O-])cc2)cc1`, the inhibition was -8.83%. Turning to `COc1ccccc1N1CCN(C(=O)c2c(-c3c(Cl)cccc3Cl)noc2C)CC1`, the inhibition is 15.5%. Turning to `CCOc1cc(CNCc2ccccn2)ccc1OCC(=O)NC(C)(C)C`, the inhibition was -2.81%. For the compound `COC(=O)Cn1c(=NC(=O)c2cc(OC)c(OC)c(OC)c2)sc2cc(OC)ccc21`, the inhibition was 34.7%.

Regarding `CCOC(=O)N1CCN(C(=O)c2ccc(S(=O)(=O)Nc3cccc(C(F)(F)F)c3)cc2)CC1`, the inhibition is 5.75%.

As to `CCn1c(/C=C/c2ccc([N+](=O)[O-])o2)nc2ccccc2c1=O`, the inhibition is 46.9%.

As to `CCN(CC)CCN1C(=O)C2C(C(=O)Nc3ccc(Br)cc3)C3C=CC2(O3)C1C(=O)NC1CCCCC1` (configuration not stated), the inhibition is -3.95%. With `CN(C(=O)c1cc2c(=O)n3ccccc3nc2s1)C1CCCCC1` the figure was -88.5%. With `O=C(C1CC(=O)N(C2CCCC2)C1)N1CCN(c2cccc(C(F)(F)F)c2)CC1` (configuration not stated) the figure was 4.03%.

Turning to `O=C(N/N=C\c1cc2c(cc1Cl)OCO2)c1ccc(Br)s1`, the inhibition is 87.3% (active). As for `Cc1cccc(C)c1NC1=NC(=S)N(c2ccc(N(C)C)cc2)C1(C)C`, the inhibition was 13.2%. Consider `NC(=O)c1sc2nc3c(c(-c4ccccc4)c2c1N)CCC3`, for which the inhibition was 57.3% (active).

Consider `CC(NC(=S)Nc1ccccc1)C(c1cccs1)N1CCOCC1` (configuration not stated), for which the inhibition is -20.7%. With `CC(=O)Oc1c(C(=O)c2nnc(C)o2)c(=O)n(Cc2ccccc2)c2ccccc12` the figure was 53.7% (active). For `CCN(CC)c1ccc(NC(=O)CCc2nnc3ccc(N4CCCCC4)nn23)c(C)c1`, the inhibition is 15.3%.

As for `CC1CN(C(=O)CCC(=O)NCc2cccnc2)c2ccccc2O1` (configuration not stated), the inhibition was -8.45%.

With `CCOCc1nnc(NC(=O)CCC2CCCCC2)s1`, the inhibition is 15.7%.

In the case of `CCn1c2ccccc2c2cc(NC(=O)COC(=O)c3cc(S(=O)(=O)N4CCCCC4)ccc3Cl)ccc21`, the inhibition was 17.9%. Then `CCOc1cc2[nH]c(=S)n(Cc3ccc(C(=O)N4CCN(C)CC4)cc3)c(=O)c2cc1OCC`, with 91.7% (active). In the case of `O=C(NCc1ccncc1)c1cccc(NS(=O)(=O)c2ccc(F)c(F)c2)c1`, the inhibition is -23.7%. Regarding `COCc1cc(=O)[nH]c(SC)n1`, the inhibition is 5.54%. Then `O=C(NC1Cc2ccccc2C1)c1cc(COc2cccc(C(F)(F)F)c2)on1`, with 26.2%.

As for `CCn1c(CC(=O)Nc2ccccc2C)nnc1SCC(=O)NC1=NCCS1`, the inhibition is 6.16%.

On to `CC(=O)N(CCCN(C)C)c1nc2ccc(C)cc2s1`, for which the inhibition was -16.8%.

Take `COc1ccc(CN(C)C(=O)c2cc(-c3ccc(C)cc3C)nc3ccccc23)c(OC)c1OC`: the inhibition is 68.6% (active). Regarding `COc1ccc(/C=C/c2nnc(NC(=O)C(C)C)s2)cc1`, the inhibition is 18.7%. As for `COc1ccc(Nc2oc(-c3ccccc3Cl)nc2C#N)cc1`, the inhibition was 59.3% (active). Regarding `Cc1ccnc(NC(=O)C2CCN(S(=O)(=O)c3c(C)c(C)cc(C)c3C)CC2)c1`, the inhibition is 84.8% (active). With `Cc1cc(N2CCCC2)ccc1NC(=O)COc1ccc(Cl)cc1`, the inhibition was -1.43%.

Regarding `COCc1nnc(NC(=O)c2ccc3c(c2)OCO3)s1`, the inhibition is -40.4%. As to `Cc1cc(N/N=C\c2ccc(Br)cc2)nc(-n2nc(C)cc2C)n1`, the inhibition is 35.8%. Take `O=C(CCNC(=O)c1ccccc1)NN=Cc1ccc(Br)o1`: the inhibition is 5.26%. Turning to `COc1ccc(C(=O)NN(C)c2nc(-c3ccccc3)cc(C)c2S(C)(=O)=O)cc1`, the inhibition is 2.68%. Then `O=C(N/N=C/c1ccc(Cl)cc1)c1nc2ccc([N+](=O)[O-])cc2c(=O)[nH]1`, with 6.69%. Then `CCn1nccc1C(=O)Nc1ccc(Cl)c(Cl)c1`, with 28.3%. Take `OCCCNc1nc(-c2ccccc2)c2cc(Cl)ccc2n1`: the inhibition is 19.5%. As for `C=CS(=O)c1sc(Cl)c(N2CCOCC2)c1[N+](=O)[O-]` (configuration not stated), the inhibition was 25.9%. As for `Cc1nc(Nc2ccc3c(c2)OCCO3)c2nnn(Cc3ccccc3Cl)c2n1`, the inhibition is 32.4%. As to `O=C(Nc1cccc(O)c1)c1ccc(C(=O)c2ccccc2)o1`, the inhibition was -23.5%. Take `CCCCCCSc1ccc([C@@H]2[C@@H]3C(=O)N(CC)C(=O)[C@@H]3[C@]3(C(=O)OC)CCCCN23)cc1OC`: the inhibition is 54.2% (active).

On to `Cc1ccc(Cn2nnc3c(=O)n(CC(=O)N4CCCCC4)cnc32)cc1`, for which the inhibition was 8.92%. Regarding `CCCCCCSc1ccc(-c2nc3ccc(Cl)cn3c2NCc2ccccc2)cc1`, the inhibition was -24.5%. For the compound `COc1cc(NC(=S)NCCSc2ccc(C)cc2)cc(OC)c1`, the inhibition was 27.5%. `Cc1ccsc1/C=N/Nc1ccc(Cl)nn1`: the inhibition is -10.7%.

With `COc1ccc(Cc2nnc(N/N=C/c3ccccc3O)[nH]c2=O)cc1OC`, the inhibition is 66.5% (active). Then `Cc1ccc2nc(-c3ccccn3)cc(C(=O)Nc3ccc4c(c3)OCO4)c2c1`, with 28.8%. Consider `COc1ccc(N(C(=O)c2snc(C(N)=O)c2N)C(C(=O)NC2CCCC2)c2ccc(C)o2)c(OC)c1` (configuration not stated), for which the inhibition was 8.7%. As to `O=C(O)CCCCCNc1ncnc2ccc(Br)cc12`, the inhibition was -1.34%. With `COc1cccc(Cn2cc(/C=N/NC(=O)c3cc(O)cc(O)c3)c3ccccc32)c1`, the inhibition was 23.5%. On to `COC(=O)C(C(=O)Nc1cccc(C)n1)C1CCCCCC1` (configuration not stated), for which the inhibition is 10.4%. Turning to `C=CCn1c(-c2ccc(Cl)cc2)ccc(C#N)c1=O`, the inhibition is 1.15%. Then `Cc1sc(NC(=O)C2=COCCO2)c(C#N)c1C`, with -49.9%. Then `Cc1ccc(C(=O)NN(CCC#N)C2=NS(=O)(=O)c3ccccc32)cc1`, with 6.64%. On to `COC(=O)CCNc1ccc2c(c1)OCCO2`, for which the inhibition is 60.5% (active). Regarding `Cc1cc(C)c2[nH]c(=O)c(CN(Cc3ccccc3)C(=S)NCCCN(C)C)cc2c1`, the inhibition is 90.9% (active).

On to `C=CCC[C@@H](Cc1ccc(F)cc1)C(=O)OC[C@H](Cc1c[nH]c2ccccc12)NC(=O)[C@@H](CC=C)CC(=O)N(CCO)Cc1ccccc1`, for which the inhibition was 87.5% (active). With `CCOc1ncccc1C(=O)Nc1ccc(S(=O)(=O)Nc2nc(C)cc(C)n2)cc1` the figure was -16.7%.
